In PubChem BioAssay AID2642 (Johns Hopkins Ion Channel Center, 2010):
Hit rate of the full screen: of about 310,000 compounds, about 3,900 (1.3%) were called active.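 The calls were made as follows: active = compounds whose thallium flux B-score, printed positive for inhibition, exceeds three library SD while starting fluorescence stays within three; inactive = the rest.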 What follows is part of a selection rich in actives, with near analogues and random picks from the rest.

Biological target: Potassium voltage-gated channel subfamily KQT member 1 (Homo sapiens) (UniProt P51787)
Sequence (P51787 whole entry, looked up): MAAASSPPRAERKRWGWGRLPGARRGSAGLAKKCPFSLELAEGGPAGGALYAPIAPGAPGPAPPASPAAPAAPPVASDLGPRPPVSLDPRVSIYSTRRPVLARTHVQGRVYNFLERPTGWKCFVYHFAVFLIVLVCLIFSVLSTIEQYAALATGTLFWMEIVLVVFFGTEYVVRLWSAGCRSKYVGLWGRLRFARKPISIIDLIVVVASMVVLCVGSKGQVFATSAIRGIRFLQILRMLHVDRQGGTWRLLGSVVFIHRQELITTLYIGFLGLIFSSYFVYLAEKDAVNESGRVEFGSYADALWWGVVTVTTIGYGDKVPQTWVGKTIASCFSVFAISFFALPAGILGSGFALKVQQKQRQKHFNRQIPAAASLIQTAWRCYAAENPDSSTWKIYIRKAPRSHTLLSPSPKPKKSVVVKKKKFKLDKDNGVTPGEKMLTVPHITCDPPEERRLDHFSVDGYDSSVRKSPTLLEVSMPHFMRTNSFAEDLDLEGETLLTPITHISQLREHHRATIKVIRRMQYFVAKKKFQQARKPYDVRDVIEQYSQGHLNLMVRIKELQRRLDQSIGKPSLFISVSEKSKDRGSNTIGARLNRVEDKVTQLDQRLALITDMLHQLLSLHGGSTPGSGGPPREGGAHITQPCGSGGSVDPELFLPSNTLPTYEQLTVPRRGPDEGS
Assay: inhibitors of human KCNQ1 channel, primary screen, cell-based, thallium flux, high-throughput (AID 2642);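 also: channel opened by potassium depolarization with thallium stimulus after 20 min compound exposure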
Settings: CHO-K1 KCNQ1, FluxOR thallium flux fluorescence, at 10 µM; active compounds read high

Row | SMILES | B-score
1 | Cc1cnc(C(=O)OCC(=O)NCCCc2ccccc2)cn1 | inactive
2 | COc1ccc(S(=O)(=O)N2CCCC(C(=O)NCCCn3ccnc3)C2)cc1OC (stereo not given) | inactive
3 | NS(=O)(=O)c1cc2c(cc1Cl)NC(C(Cl)Cl)NS2(=O)=O (stereo not given) | inactive
4 | CC(Nc1ccccc1)c1cccnc1 (stereo not given) | inactive
5 | COc1ccccc1N1CCN(C(=O)c2ccc(NC3=NC4CS(=O)(=O)CC4S3)cc2)CC1 (stereo not given) | inactive
6 | CCOC(=O)C1CCc2nc3ccccc3c(=O)n21 (stereo not given) | inactive
7 | CCn1c(SCC(=O)Nc2ccc(OC)c(OC)c2)nnc1-c1c[nH]c2ccccc12 | inactive
8 | Cc1ccc(S(=O)(=O)Nc2ccc3ncccc3c2)cc1 | 6 (active)
9 | Cc1ccc(C(=O)NCCN2CCOCC2)cc1C | inactive
10 | O=C(CCN1C(=O)c2ccccc2C1=O)Nc1ccncc1 | inactive
11 | Cc1ccc(N2CCN(S(=O)(=O)c3ccc(F)cc3)CC2)c(C)c1 | 7 (active)
12 | CCC(O)C1CCN(Cc2cn(-c3ccc(OC)cc3)nc2-c2cccc(F)c2)CC1 (stereo not given) | inactive
13 | Cc1nc(Nc2ccc3c(c2)OCCO3)c2nnn(Cc3ccccc3Cl)c2n1 | 7 (active)
14 | Cc1ccc(S(=O)(=O)NC(=O)Nc2nc(-c3ccc(F)c(F)c3)cs2)cc1 | inactive
15 | Cc1cc(O)ccc1NC1=CC(=O)CC(C)(C)C1 | inactive
16 | CCOc1ccc(-c2cc(C(=O)N/N=C/c3ccc(O)cc3)c3ccccc3n2)cc1 | inactive
17 | Cc1cc(C)c(NC(=O)c2oc3ccccc3c2COc2ccccc2)c(C)c1 | 10 (active)
18 | O=[N+]([O-])c1ccc(O)c(/C=N/Nc2ccccc2[N+](=O)[O-])c1 | 9 (active)
19 | CCN=C1S/C(=C\c2cc(Br)ccc2OCC(=O)OCC)C(=O)N1CC | inactive
20 | Cc1cccc(NC(=O)C2CCCN(C(=O)Nc3ccc(F)cc3)C2)c1C (stereo not given) | inactive
21 | Cc1nn(-c2ncc(C(F)(F)F)cc2Cl)c(=O)n1-c1ccccc1 | inactive
22 | COC(=O)[C@H](Cc1ccccc1)NC(=O)Nc1ccc(OC)cc1 | inactive
23 | CC(C)(C)NS(=O)(=O)CC12CCC(CC1=O)C2(C)C (stereo not given) | inactive
24 | COc1ccc(C(=O)NC2CC(C)(C)Cc3c2cnn3-c2ccccc2C)o1 (stereo not given) | inactive
25 | COc1ccc(NC(=O)c2sc3nc(C)nc(N4CCN(c5ccccn5)CC4)c3c2C)c(OC)c1 | inactive
26 | Cc1ccc2nc(Nc3ccccc3)cc(C)c2c1 | inactive
27 | COc1ccc(OC)c(Nc2nc3ccccc3n3cnnc23)c1 | inactive

Row | SMILES | B-score
28 | CCc1ccc2c(c1)C1(NN=C(c3ccccc3)S1)C(=O)N2 (stereo not given) | 11 (active)
29 | COc1ccc(CCNC(=O)CCNS(=O)(=O)c2cc(Br)cnc2N)cc1OC | inactive
30 | NC1=NC2(CCCCC2)N(c2ccc(F)cc2F)C(N)=N1 | inactive
31 | Cc1c(Cl)cccc1NC(=O)[C@@]1(CC(=O)O)CC(/C=C/c2ccccc2)=NO1 | inactive
32 | O=C(O)c1cnn2c(C(F)(F)F)cc(-c3ccccc3)nc12 | inactive
33 | COc1cccc(NC(=O)CN(C)C(C)C(=O)Nc2ccc(C#N)cc2)c1 (stereo not given) | inactive
34 | Cc1onc(-c2ccccc2)c1C(=O)NNC(=S)NC(=O)c1ccc(F)cc1 | inactive
35 | O=C(CCNC(=O)c1ccc(Br)cc1)NCCCc1ccccc1 | inactive
36 | CC(=O)Nc1ccc(NC(=O)C(C)OC(=O)C2CC(=O)N(CCc3ccccc3)C2)cc1 (stereo not given) | inactive
37 | CCc1cc(=O)oc2cc(C)cc(OCC(=O)N3CCC[C@@H]3C(=O)O)c12 | inactive
38 | COCCN1C2=C(COC(C)(C)C2)C(=S)NC1c1ccccc1 (stereo not given) | inactive
39 | Cc1cc(C=O)c(C)n1-c1ccc(NC2CCCCC2)c([N+](=O)[O-])c1 | 14 (active)
40 | CS(=O)(=O)N1CCc2nc(-c3ccccc3)sc2C1 | inactive
41 | Fc1ccc2[nH]c3c(N4CCSCC4)ncnc3c2c1 | 8 (active)
42 | N#Cc1ccc(C(=O)Nc2nc(-c3cccs3)c(C(=O)C(F)(F)F)s2)cc1 | inactive
43 | Cc1cc(=O)n2nc(N3CCCC(C(=O)NCc4ccc(Cl)cc4)C3)sc2n1 (stereo not given) | inactive
44 | CCNC(=O)c1ccc(OCC(=O)Nc2ccc(F)cc2)c(OC)c1 | 6 (active)
45 | Cc1cccc(CSc2nnc(NC(=O)CSc3nnc(C)s3)s2)c1 | inactive
46 | CCCCCCCCn1c2c(c(=N)c3c1CCC3)CCCC2 | 10 (active)
47 | COc1ccc(Cc2nnc(SCC(=O)Nc3ccc(C)c(C)c3)o2)cc1OC | inactive
48 | CCC1=Nc2cc(C(=O)NCCN3CCCC3)ccc2Sc2ccc(C)cc21 | inactive
49 | Cc1ccccc1Cn1c2ccccc2c2cnn(CC(=O)NCc3ccco3)c(=O)c21 | inactive
50 | CN(C)CCCN(C(=O)c1ccc(S(=O)(=O)N2CCCc3ccccc32)cc1)c1nc2ccc(F)cc2s1 | inactive
51 | Cc1ccccc1CCNC(=O)C1CCC(=O)N(Cc2ccc(Cl)cc2)C1 (stereo not given) | inactive
52 | COc1ccc(C2CC(c3cccs3)=NN2c2ccccc2)cc1 (stereo not given) | inactive
53 | Cc1cc(Cl)ccc1OCCCC(=O)Nc1cccc(-n2cnnn2)c1 | inactive
54 | CCC(C)Sc1nnc(-c2c[nH]c3ccccc23)n1CCOC (stereo not given) | inactive

Row | SMILES | B-score
55 | Cc1csc(NC(=O)C2=COCCO2)n1 | inactive
56 | COc1cc(OC)c(S(=O)(=O)Nc2ccccc2C(=O)O)cc1S(=O)(=O)Nc1ccccc1C(=O)O | inactive
57 | O=C(COC(=O)c1cc2c(s1)CCCC2)NCc1ccccc1Cl | inactive
58 | CCC[C@@H]1C[C@@]1(CCC)[C@@H](NC(=O)c1ccccc1)c1ccc(C(=O)OC)cc1 | 12 (active)
59 | COc1ccc(Nc2ncnc3sc(C)cc23)cc1 | inactive
60 | CCN1N=C(c2ccccc2)CCC1=O | inactive
61 | COc1cc(C(C(=O)NC2CCCC2)N(Cc2ccccc2)C(=O)c2snc(C(N)=O)c2N)ccc1O (stereo not given) | inactive
62 | O=C(c1cc2sccc2n1Cc1ccc(F)cc1)N1CCc2ccccc21 | inactive
63 | CCOC(=O)C1CCN(c2ncnc3c2c(-c2ccccc2)cn3-c2ccc(C)cc2)CC1 | inactive
64 | CCCc1ccc(C(=O)[C@@H]2[C@@H](C(C)=O)N3c4ccc(F)cc4C=C[C@@H]3[C@@]23C(=O)Nc2ccccc23)cc1 | inactive
65 | CC(=O)Nc1c2c(nn1-c1cccc(C)c1)CSC2 | inactive
66 | O=C(Nc1ccccc1N1CCN(C(=O)c2ccccc2)CC1)c1ccco1 | inactive
67 | O=C(O)c1ccc2c(=O)n3c(nc2c1)/C(=C/c1ccc(Cl)c([N+](=O)[O-])c1)CC3 | inactive
68 | C=C(C)C(=O)Nc1cccc(C(C)=O)c1 | inactive
69 | COc1ccccc1N1CCN(c2ccc([N+](=O)[O-])nc2)CC1 | inactive
70 | O=C(Nc1nnc(-c2ccccc2)o1)c1cc(-c2cccs2)nc2ccccc12 | inactive
71 | CC(C)CC(=O)N1CCN(Cc2ccccc2Br)CC1 | inactive
72 | Cc1ccc(-c2nn(-c3ccccc3)cc2/C=N/NC(=O)c2ccc3c(c2)OCO3)cc1 | 6 (active)
73 | O=C(CN1C(=O)NC2(CCCCC2)C1=O)NCCc1c[nH]c2ccccc12 | inactive
74 | CCOc1ccc(CC(=O)NC2CCN(Cc3ccccc3)CC2)cc1 | inactive
75 | CCCOc1cccc(C(=O)Nc2ccccc2C(=O)N2CCN(C)CC2)c1 | inactive
76 | Cc1noc(/C=C/c2ccco2)c1S(=O)(=O)N1CCC(C(=O)N2CCc3ccccc32)CC1 | inactive
77 | CC(C)C(=O)Nc1ccc2c(c1)oc1ccccc12 | inactive
78 | CCCCOc1ccc(C(=O)NN2CCN(C)CC2)cc1 | inactive
79 | CCOC(=O)N1CCN(C(=O)C2CCN(c3ncnc4c3sc3cccc(F)c34)CC2)CC1 | 6 (active)
80 | CCOC(=O)c1c(NC(=S)NC)sc2c1CCCC2 | inactive
81 | CC(C)=CCc1c(O)c(CC=C(C)C)c2occ(-c3ccc(O)cc3)c(=O)c2c1O | 11 (active)

Row | SMILES | B-score
82 | Cn1nc(-c2ccccc2)c(CSc2cccc(Cl)c2)c1Cl | 6 (active)
83 | Cc1ccc(S(=O)(=O)N2CCN(CC(=O)N/N=C/c3ccc(Br)s3)CC2)cc1 | inactive
84 | COC(=O)c1ccc(NC(=O)Nc2ccc(C)cc2)cc1 | 7 (active)
85 | CC1CCC(NC(=O)C2c3ccccc3C(=O)N2Cc2ccc3c(c2)OCO3)CC1 (stereo not given) | inactive
86 | CC1(C)CC(=O)C=C(N2CCCC2)C1 | inactive
87 | CC(=O)C(C)n1cnc2scc(-c3ccc(C)cc3)c2c1=O (stereo not given) | inactive
88 | Cc1ccc(NS(=O)(=O)c2ccc(C(C)(C)C)cc2)cn1 | inactive
89 | NC(=O)c1ncc(C(F)(F)F)cc1Oc1ccc(F)cc1 | inactive
90 | CCSc1nsc(NC(=O)Nc2cccc(C(C)=O)c2)n1 | 10 (active)
91 | O=C(O)CCCCCCCCCC[n+]1ccccc1 | inactive
92 | CS(=O)(=O)N(CC(=O)Nc1ccc(F)cc1)C1CCCCC1 | inactive
93 | CCOc1cc2c(Cl)ncnc2c(OCC)c1OCC | inactive
94 | O=C(NCCN1CCOCC1)c1ccc(/C=C2\Sc3ccccc3N(Cc3ccc(F)cc3)C2=O)cc1 | 10 (active)
95 | CCc1ccc(NC(=O)COC(=O)c2cccs2)cc1 | inactive
96 | CN(C)NC(=O)c1csnc1-c1c(Cl)cccc1Cl | inactive
97 | COc1ccccc1C(=O)NC(CCSC)C(=O)NNC(=O)c1csc(N2CCOCC2)n1 (stereo not given) | inactive
98 | CCCc1nn2c(=O)cc(CSCC(=O)Nc3cccc(C)c3)nc2s1 | inactive
99 | COc1ccc(OC)c(C(=O)NC(CC(N)=O)c2ccc(N3CCC(N4CCCCC4)CC3)c([N+](=O)[O-])c2)c1 (stereo not given) | inactive
100 | COc1ccc(C(CNC(=O)c2cccc(S(=O)(=O)Nc3ccccc3Cl)c2)N2CCOCC2)cc1 (stereo not given) | inactive
101 | Cc1cc(C)cc(NC(=S)NCc2ccc(F)cc2)c1 | inactive
102 | O=C(Nc1sc2c(c1C(=O)O)CCC2)c1ccccc1F | inactive
103 | COc1cccc(NC(=O)[C@H](Cc2c[nH]c3ccccc23)NC(=O)[C@@H]2Cc3ccccc3CN2)c1 | inactive
104 | CCS(=O)(=O)C1=NSC2=NC(=O)/C(=C\c3ccc(OS(=O)(=O)c4ccccc4)cc3)C(=N)N21 | inactive
105 | COc1ccccc1C1CC(=O)n2c(nc(-c3ccccc3)c2-c2ccccc2)S1 (stereo not given) | 7 (active)
